Among all 310,000 compounds or so, about 17,000 (5.5%) were called active. Another 11% or so got no clear call; they are omitted. Many of the other results were omitted from the sample, so actives are more common in it than they were. Unmarked numbers belong to inactive results. The call rests on the fitted dose curve; in most records, active means well fitted inhibition curve with a large enough effect; inconclusive means small, poorly fitted or top-dose-only effect, or effect the other way; inactive means no such curve, though single readings can be large or run the other way.
target: Nuclear receptor ROR-gamma (Mus musculus) (UniProt P51450); experiment: qHTS for inhibitors of ROR gamma transcriptional activity; conditions: Drosophila S2 Gal4-RORgamma UAS-luciferase reporter, 20 h; series mostly up to 53.6 µM; activity change, negative = inhibition: at the top concentration; further: nearly all actives have a fitted effect of over 60% in size
Sequence (P51450 whole entry, looked up, the tested form may be a part): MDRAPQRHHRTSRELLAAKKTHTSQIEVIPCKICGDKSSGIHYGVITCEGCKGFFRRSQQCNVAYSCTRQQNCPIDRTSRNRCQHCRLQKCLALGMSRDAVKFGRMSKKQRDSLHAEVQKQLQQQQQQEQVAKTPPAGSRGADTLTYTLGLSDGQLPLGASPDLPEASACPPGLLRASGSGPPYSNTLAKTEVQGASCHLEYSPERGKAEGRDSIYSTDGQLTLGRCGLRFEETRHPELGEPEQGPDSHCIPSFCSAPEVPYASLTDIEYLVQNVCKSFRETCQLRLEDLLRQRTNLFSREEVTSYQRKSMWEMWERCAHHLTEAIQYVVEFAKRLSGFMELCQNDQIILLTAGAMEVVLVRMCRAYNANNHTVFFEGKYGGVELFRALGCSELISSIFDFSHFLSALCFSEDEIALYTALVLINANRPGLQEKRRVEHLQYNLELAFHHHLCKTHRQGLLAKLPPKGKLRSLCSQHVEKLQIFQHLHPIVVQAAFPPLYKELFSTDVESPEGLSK
Summary of the method: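 Read-out: Photinus luciferase luminescence; inhibitors lower reporter signal. Insect Schneider cells with Gal4-ROR gamma fusion under metallothionein promoter, UAS reporter; 700 uM final copper sulfate induction, 20 hr, ambient temperature.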
On the % scale 0 is the no-effect control and ±100 the full control effect; potency means the concentration at half of the fitted maximal effect.

Row | SMILES | activity change, negative = inhibition | Potency
1 | O=C(c1cc(COc2ccc(F)c(F)c2)on1)N1CCOCC1 | 37% | 
2 | Cc1cccc(NC(=S)N2CCC(O)CC2)c1C | -8.16% | 
3 | COc1cccc(/C=N/NC(=O)c2[nH]nc3c2CCc2ccccc2-3)c1O |  | 0.794 µM (active)
4 | CCCn1c(C(Cc2ccccc2)NC(=O)COC)nc2ccccc21 (centres undefined) | -6.17% | 
5 | COc1cccc(C(=O)Nc2nnc(S(=O)(=O)N3CCOCC3)s2)c1 | 9.48% | 
6 | CC1=C/C(=N\OS(=O)(=O)c2ccccc2)C=CC1=O |  | 1.58 µM (active)
7 | COc1ccc(-n2cc(-c3ccccc3)c3c(=S)nc[nH]c32)cc1 |  | 0.501 µM (active)
8 | O=C(Nc1ccccc1Cl)Nn1cnnc1 | -16.9% | 
9 | CN(Cc1ccccc1)C(=O)c1cccc(C(=O)N(C)Cc2ccccc2)c1 | -14.3% | 
10 | COc1cc(/C(=C/c2ccccc2)c2ccccc2)c2c(c1)oc1ccccc12 | 16.7% | 
11 | COc1ccc(C(=O)NC2CCN(C(=S)NCCc3ccccc3)CC2)cc1 | -2.05% | 
12 | O=c1[nH]nc(CSCc2ccccc2Cl)[nH]1 | 13.7% | 
13 | COc1ccc(C2=NN(c3ccccc3)C(c3cccs3)C2)cc1 (centres undefined) | 23.1% | 
14 | Clc1cccc(N=C2NN=C(c3ccc4c(c3)OCCO4)CS2)c1 | -31.8% | 
15 | C#CCOc1ccccc1/C=C1/C(=O)ON=C1C | 4.49% | 
16 | Cc1ccccc1N1CCN(CC(=O)NCc2ccc(Cl)cc2)CC1 | 27.3% | 
17 | COCCn1c(C)cc(C(=O)CSc2ncnc3sc4c(c23)CCC4)c1C | 2.15% | 
18 | CC(Sc1nnc2c(n1)C1CCC2(C)C1(C)C)C(=O)Nc1ccccc1 (centres undefined) | 8.52% | 
19 | Cc1nnc(N/N=C/c2ccccn2)[nH]c1=O | -33.5% | 
20 | Cc1cc2occ(CC(=O)NNC(=O)c3ccccc3F)c2cc1C | 18.8% | 
21 | Cc1nn(-c2ccccc2)c(Cl)c1/C=C/C(=O)c1ccc(O)cc1 | 33.8% | 
22 | O=C(Cc1ccccc1Cl)N1CCOCC1 | 4.98% | 
23 | CC(NC(=O)C(=O)Nc1nccs1)c1ccccc1 (centres undefined) | -16.6% | 

Row | SMILES | activity change, negative = inhibition | Potency
24 | COc1ccc(-c2cn(-c3ccc(C)cc3)c(=O)n2CC(=O)Nc2ccc(OC)c(OC)c2)cc1 | 51% | 
25 | O=C(CNC(=O)C1COc2ccccc2O1)N/N=C/c1cc(Br)c(O)c(Br)c1 (centres undefined) | 1.65% | 
26 | O=C(NCc1ccccc1)C(c1ccccc1)N(C(=O)c1csnn1)c1ccc(F)cc1 (centres undefined) | -15.3% | 
27 | COc1ccccc1NC(=O)Nc1nnc(Cc2ccc(F)cc2)s1 | 7.65% | 
28 | COc1ccc(NC(=O)CC(NC(C)c2ccccc2)C(=O)O)cc1 (centres undefined) | -12.4% | 
29 | Cc1cc(Oc2ccccc2)nc(N2CCOCC2)n1 | 23.6% | 
30 | C=CCSc1nnc(N2C(=O)C(O)=C(C(=O)c3ccco3)C2c2ccc(F)cc2)s1 (centres undefined) | 0.341% | 
31 | COc1ccc(CCN2C(=O)C(C)=C(C)C2=O)cc1OC | 28.7% | 
32 | Cc1ccc(C)c(OCc2cc(C(=O)N3CCN(c4cnccn4)CC3)no2)c1 | 15.6% | 
33 | C#CCOc1ccc(/C=C2/C(=O)ON=C2C)cc1OCC | 19.7% | 
34 | O=C(NCCCN1CCOCC1)c1cc(-c2ccc(Cl)cc2)on1 |  | 11.2 µM (active)
35 | O=C(NCc1ccccn1)[C@]1(C(F)(F)F)C[C@H](CCc2ccccc2)CCCO1 | 4.22% | 
36 | Cn1c(CO)cnc1SCc1ccccc1 | 17.6% | 
37 | Cc1cccc2sc(N(CCCN(C)C)C(=O)CCS(=O)(=O)c3ccccc3)nc12 |  | 10 µM (active)
38 | CCCC(=O)Nc1cccc(NC(=S)NC(=O)C(C)Oc2ccc(Cl)cc2Cl)c1 (centres undefined) |  | 6.31 µM (active)
39 | Cc1onc(-c2ccccc2)c1C(=O)N1CCOCC1 | -18.9% | 
40 | O=C(N/N=C/c1cc([N+](=O)[O-])ccc1O)/C(=C\c1cccs1)NC(=O)c1ccccc1 |  | 11.2 µM (active)
41 | CC(=O)Nc1cccc(C(=O)Nc2nc(C)cs2)c1 | 5.23% | 
42 | CN(Cc1c(F)cccc1Cl)S(=O)(=O)c1cccs1 | -26.5% | 
43 | O=C(NCc1ccc(Cl)cc1)NCc1ccc(Cl)cc1 | -23.1% | 
44 | COC(=O)COc1ccc2oc(=O)cc(C)c2c1 | -35% | 
45 | Cc1ccc(S(=O)(=O)NNC(=S)NC(C)(C)C)cc1 |  | 8.91 µM (active)
46 | COc1ccc(CS(=O)/C(Cl)=C(/Cl)C(=O)Nc2ccc(OC)nc2)cc1 (centres undefined) |  | 1.12 µM (active)

Row | SMILES | activity change, negative = inhibition | Potency
47 | C=C(C)CNC(=S)/N=c1\scc(C)n1CC |  | 7.94 µM (active)
48 | COc1cccc(-n2c(=S)[nH]c3c(oc4ccccc43)c2=O)c1 |  | 7.08 µM (active)
49 | O=C1OC2(CCCCC2)CC2=C1C1O[C@](c3ccsc3)(Cc3ccccc31)O2 | -3.37% [at 10 µM] | 
50 | CCCCCNC(=O)Cc1ccc(OC)cc1 | 10.8% | 
51 | CC(C)(C)c1ccc(SCCc2ccncc2)cc1 | -15.8% | 
52 | CCc1ccccc1NC(=S)Nc1cc(OC)c(NC(=O)C(C)C)cc1OC | -14.6% [at 1.91 µM] | 
53 | Cc1ccc(NC(=S)N2CCN(c3ncccn3)CC2)cc1C |  | 12.6 µM (active)
54 | COc1ccccc1-c1nnc(SCC(=O)N2CC(C)CC(C)C2)o1 (centres undefined) | -17.1% | 
55 | O=S(=O)(NCCc1ccc(Cl)cc1)c1cccs1 | 23.7% | 
56 | O=C(O)COc1ccc(-c2nccc(-c3cccs3)n2)cc1 |  | 5.62 µM (active)
57 | CCOC(=O)C1=C(C)NC(=O)NC1c1ccccc1 (centres undefined) | -31.6% | 
58 | CCc1ccc(OCC2c3cc(OC)c(OC)cc3CCN2C(C)=O)cc1 (centres undefined) | -7.5% | 
59 | CCC(C)N1CC(=O)N2Cc3[nH]c4ccccc4c3C[C@H]2C1=O (some centres undefined) | -15.5% | 
60 | Cc1cccc(-n2cc(CN3CCN(C(=O)c4ncn[nH]4)CC3)c(-c3cccc(F)c3)n2)c1 | 0.467% | 
61 | COC(=O)c1cn(C(=O)c2ccc(Cl)cc2)c2ccccc12 | 13.7% | 
62 | CC(=O)c1c(O)cc2n(c1=O)-c1ccc(Cl)cc1C2(C)C |  | 10 µM (active)
63 | Cc1ccc2c(=O)cc(C(=O)NCCc3ccc(S(N)(=O)=O)cc3)oc2c1C | -29% | 
64 | Cc1ccc(S(=O)(=O)NCC(=O)Nc2ccc3c(c2)OCCO3)cc1 | -2.15% | 
65 | Cc1cccnc1NC(=O)Cn1c(=O)oc2ccccc21 | 13.7% | 
66 | O=c1[nH]cnc(O)c1C(c1ccc(F)cc1)c1c(O)nc[nH]c1=O | -1.37% | 
67 | O=C(NC1CCN(S(=O)(=O)c2ccc(F)cc2)CC1)c1ccccc1 | -28.7% | 
68 | COc1ccc(C2C3=C(CCCC3=O)N(CC(=O)O)C3=C2C(=O)CCC3)cc1 | -18.3% | 
69 | COc1cc(OC)c(NC(=O)C2CCCN2C(=O)OCc2ccccc2)cc1Cl (centres undefined) | -3.37% | 
